Laboratory results taken from PubChem BioAssay (EPA / NIEHS).
“And” between values parts separate entries of the source, which are not always exact repeats. Equal values may be shown once. A structure can be active in one record and inactive in another. The source made the active and inactive calls. The calls were made as follows: active = hit-call score of the fitted dose curve at least 0.9, where 1 is the maximum; inactive = score below 0.9.

Assay: ATG_FoxO_CIS: Attagene CIS-FACTORIAL HepG2 Assay for human Forkhead box O (FoxO) (AID 2282943)
Conditions: HepG2 Attagene cis-reporter, FoxO element, mRNA; actives raise or lower the signal
Summary of the method: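 Endogenous transcription factor activity read from multiplexed cis-promoter reporter transcripts in transiently transfected HepG2, 24 h after dosing. Reporter RNA measured via RT-PCR plus capillary electrophoresis of FAM-labeled products; gain or loss relative to DMSO.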

Row | SMILES | outcome | AC50
1 | COC(=O)[C@H]1[C@H]2C[C@@H]3c4[nH]c5cc(OC)ccc5c4CCN3C[C@H]2C[C@@H](OC(=O)c2cc(OC)c(OC)c(OC)c2)[C@@H]1OC | inactive | 
2 | CC(COCC(C)OC(=O)c1ccccc1)OC(=O)c1ccccc1 (stereo unspecified) | inactive | 
3 | COc1ccc(C(=O)Nc2nc3ccccc3c(NCc3ccccc3)c2C#N)cc1 | inactive | 
4 | Oc1ccc(O)cc1 | inactive | 
5 | O=C1O[C@H]([C@H](O)CO)C(O)=C1O | inactive | 
6 | O=[Si]=O | inactive | 
7 | O=C(O)c1cccnc1 | inactive | 
8 | CC(=O)O | inactive | 
9 | CC(=O)O[C@]1(C(C)=O)CC[C@H]2[C@@H]3C=C(Cl)C4=CC(=O)[C@@H]5C[C@@H]5[C@]4(C)[C@H]3CC[C@@]21C | inactive | 150 µM (active) and 158 µM (active) and 48.6 µM (active)
10 | Cc1ccc(C(C)(C)C)c(O)c1 | inactive | 
11 | NC1CCCCC1 | inactive | 
12 | CC(C)(O)c1ccc(CNC(=O)c2cccnc2Oc2ccc(F)cc2)cc1 | inactive | 
13 | C/C=C/C=C/C(=O)O | inactive | 
14 | CC(C)(C)c1ccccc1 | inactive | 
15 | S=c1[nH]c2ccccc2s1 | inactive | 
16 | O=C(NS(=O)(=O)/C=C/c1cccs1)c1ccc(F)cc1Br | inactive | 
17 | O=C(N[C@@H](c1ccccc1)[C@@H]1CCCCN1)c1cccc(C(F)(F)F)c1Cl | inactive | 
18 | CCOCCOCCO | inactive | 
19 | CC(C)c1cccc(C(C)C)c1 | inactive | 
20 | Nc1nc(Cl)nc2c1ncn2[C@H]1C[C@H](O)[C@@H](CO)O1 | inactive | 
21 | CCN(CC)CCOc1ccc(C(=C(Cl)c2ccccc2)c2ccccc2)cc1 | inactive | 
22 | COC(=O)CCCC(=O)OC | inactive | 
23 | OCC(CO)n1cnc(-c2ccc(F)cc2)c1-c1ccnc(Oc2ccccc2)n1 | inactive | 
24 | CCCC(=O)O | inactive | 
25 | CC(=O)[C@@]1(O)CC[C@H]2[C@@H]3CCC4=CC(=O)CC[C@]4(C)[C@H]3CC[C@@]21C | inactive | 
26 | CCc1nc(N)nc(N)c1-c1ccc(Cl)cc1 | inactive | 
27 | O=C1NC(=O)C(c2ccccc2)(c2ccccc2)N1 | inactive | 
28 | Oc1ccccc1O | inactive | 
29 | CCCCCCCCCC[N+](C)(C)[O-] | inactive | 

Assay: ATG_GATA_CIS: Attagene CIS-FACTORIAL HepG2 Assay for human GATA Binding Protein (AID 2282944)
Conditions: HepG2 GATA cis-element reporter, Attagene multiplex mRNA; actives raise or lower the signal
Summary of the method: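 HepG2 cells transiently transfected with multiplexed cis-element reporter units reflecting endogenous transcription factor activity; reporter mRNA measured after 24 h dosing by RT-PCR, 6-FAM labeling, HpaI digestion and capillary electrophoresis. Bidirectional fitting versus DMSO baseline.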

Row | SMILES | outcome | AC50
30 | COC(=O)[C@H]1[C@H]2C[C@@H]3c4[nH]c5cc(OC)ccc5c4CCN3C[C@H]2C[C@@H](OC(=O)c2cc(OC)c(OC)c(OC)c2)[C@@H]1OC | inactive | 
31 | CC(COCC(C)OC(=O)c1ccccc1)OC(=O)c1ccccc1 (stereo unspecified) | inactive | 
32 | COc1ccc(C(=O)Nc2nc3ccccc3c(NCc3ccccc3)c2C#N)cc1 | inactive | 
33 | Oc1ccc(O)cc1 | inactive | 
34 | O=C1O[C@H]([C@H](O)CO)C(O)=C1O | inactive | 
35 | O=[Si]=O | inactive | 
36 | O=C(O)c1cccnc1 | inactive | 
37 | CC(=O)O | inactive | 
38 | CC(=O)O[C@]1(C(C)=O)CC[C@H]2[C@@H]3C=C(Cl)C4=CC(=O)[C@@H]5C[C@@H]5[C@]4(C)[C@H]3CC[C@@]21C | inactive | 174 µM (active) and 48.9 µM (active)
39 | Cc1ccc(C(C)(C)C)c(O)c1 | inactive | 
40 | NC1CCCCC1 | inactive | 
41 | CC(C)(O)c1ccc(CNC(=O)c2cccnc2Oc2ccc(F)cc2)cc1 | inactive | 
42 | C/C=C/C=C/C(=O)O | inactive | 
43 | CC(C)(C)c1ccccc1 | inactive | 
44 | S=c1[nH]c2ccccc2s1 | inactive | 
45 | O=C(NS(=O)(=O)/C=C/c1cccs1)c1ccc(F)cc1Br | inactive | 
46 | O=C(N[C@@H](c1ccccc1)[C@@H]1CCCCN1)c1cccc(C(F)(F)F)c1Cl | inactive | 
47 | CCOCCOCCO | inactive | 
48 | CC(C)c1cccc(C(C)C)c1 | inactive | 
49 | Nc1nc(Cl)nc2c1ncn2[C@H]1C[C@H](O)[C@@H](CO)O1 | inactive | 
50 | CCN(CC)CCOc1ccc(C(=C(Cl)c2ccccc2)c2ccccc2)cc1 | inactive | 17.6 µM (active)
51 | COC(=O)CCCC(=O)OC | inactive | 
52 | OCC(CO)n1cnc(-c2ccc(F)cc2)c1-c1ccnc(Oc2ccccc2)n1 | inactive | 
53 | CCCC(=O)O | inactive | 
54 | CC(=O)[C@@]1(O)CC[C@H]2[C@@H]3CCC4=CC(=O)CC[C@]4(C)[C@H]3CC[C@@]21C | inactive | 
55 | CCc1nc(N)nc(N)c1-c1ccc(Cl)cc1 | inactive | 
56 | O=C1NC(=O)C(c2ccccc2)(c2ccccc2)N1 | inactive | 
57 | Oc1ccccc1O | inactive | 
58 | CCCCCCCCCC[N+](C)(C)[O-] | inactive | 
